From PubChem
Shiga inhibitor = inhibitors of Shiga toxin in Vero cells; Vero cells, Shiga toxin protein synthesis inhibition reporter; inhibition, % at 38.7 µM; 290,000 compounds, 9.2% hits; in the data active = inhibition mostly above about 28%, no sharp cut-off; inactive = mostly below about 43%; also: 0% is about no effect
HCMV antiviral = inhibitors of human cytomegalovirus. activity change, negative = inhibition, % at 57.5 µM. 410,000 compounds, 4.5% hits. AID 1259415. HFF cells, HCMV-luciferase reporter, 72 h; active compounds read low; in the data active = activity change below about -60%; inconclusive = no clear call, values can overlap the other calls; inactive = above about -39%; also: % is scaled to controls: 0 for no effect and ±100 for the full control effect
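Two compound doses tested in HFFs infected with HCMV-luciferase, MOI 1 PFU/cell, 72 h at 37C. Lysate luminescence read with OneGlo; data normalized against buffer-only and 10uM Salinomycin inhibitor controls.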
Pf growth 48h = inhibits P. falciparum growth in the first generation, 48 h. P. falciparum luciferase growth in erythrocytes, 48 h. Potency, µM (titrated, usually from 28.7 µM), for the others: at the highest dose activity change, negative = inhibition, hits mostly inhibitors. 310,000 compounds, 5.9% hits. AID 504832; also: potency is read from the fitted curve at half-maximal effect; % is scaled to controls: 0 for no effect and ±100 for the full control effect
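Cell-based growth assay: transgenic P. falciparum expressing firefly luciferase, cultured in red cells within RPMI 1640 containing 0.5% w/v Albumax, 24 mM bicarbonate and gentamycin. A drop in luciferase activity indicates inhibition.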
Pf growth 96h = inhibits malaria parasite growth, 96 h; P. falciparum luciferase reporter growth, 96 h; 320,000 compounds, 6.9% hits; AID 504834; Potency, µM (series often up to 28.7 µM), for inactives: at the highest dose activity change, negative = inhibition, usual class: inhibitors; also: potency is read from the fitted curve at half-maximal effect; % is scaled to controls: 0 for no effect and ±100 for the full control effect
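Plates of compound plus infected erythrocytes (2% hematocrit, 0.05% parasitemia final) incubate 96 hours, 37 C, 5% CO2. Detection reagent added; reduced luminescence from the parasites' luciferase reporter flags inhibition.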
Cycloheximide cs = affects cycloheximide protein synthesis inhibition readout, counter-screen. cell reporter, cycloheximide protein synthesis inhibition counterscreen. max response, %. 300,000 compounds, 12% hits. AID 2314; in the data active = max response mostly above about 13%, no sharp cut-off; inactive = mostly below about 14%; also: read at 38.3 µM for the half of the compounds with a filed dose; 0% is about no effect
* = called active by the depositor; i = inactive; ? = inconclusive; · = no result given; + = active, no number; [ ] = remark or other dose. Hits are enriched below; roughly 20% of the tested compounds scored in any of these assays. Unless noted, calls follow the shape of the dose curve; as a rule, active = well fitted inhibition curve with a large enough effect; inconclusive = small, poorly fitted or top-dose-only effect, or another doubt; inactive = no such curve, though single readings can be large or run the other way.

SMILES	Shiga inhibitor	HCMV antiviral	Pf growth 48h	Pf growth 96h	Cycloheximide cs
CCOP(=O)(c1ccccc1)c1nc(-c2ccccc2Cl)oc1N1CCCCC1 (configuration not stated)	10	15	6.6µM*	?	3
Cn1c2c(c(=O)n(C)c1=O)CN(Cc1ccccc1)CN2	·	1	·	·	·
COC(=O)c1ccc(NC(=O)C2CC(=O)N(c3cc(C)ccc3C)C2)cc1 (configuration not stated)	-8	?	-7%	?	-1
COc1ccc(NC(=O)C/C(C)=N/NC(=O)c2ccncc2)c([N+](=O)[O-])c1	-8	-17	7%	4%	-3
Cc1cccc(OCCN2C(=O)c3ccccc3C2=O)c1	89*	?	61%	12%	49*
O=C(/C=C/c1ccc(F)cc1)NC(=S)NNC(=O)c1cnccn1	12	24	3.3µM*	8.3µM*	2
COc1cccc(Sc2nc(-c3ccccc3)ncc2S(C)(=O)=O)c1	50*	31	·	9.3µM*	31*
COc1ccc(-c2n[nH]c(=S)n2-c2ccccc2C)cc1OC	-7	-27	12%	-23%	-3
O=S(=O)(c1ccc(Oc2ccc(Br)cc2)cc1)N1CCOCC1	14	-73*	-13%	·	2
COc1ccc(N2CCN(C(=O)c3ccc4nc(N5CCC(C)CC5)sc4c3)CC2)cc1	·	21	·	·	·
CC(=O)Cc1nsc(Nc2cccc(C)c2)n1	92*	-8	93%	i	28*
Cc1ccc(-n2c(C)cc(/C=c3/sc4nc5ccccc5n4c3=O)c2C)cc1	87*	·	127%	-39%	35*
CCCN1C(=O)C2(c3ccccc31)c1c(oc3ccc(F)cc3c1=O)C(=O)N2CCCOC(C)C (configuration not stated)	·	-17	·	·	·
N#CCCN(C(=O)Nc1ccccc1)C1CCCCC1	·	7	·	·	·
COc1cc2ncnc(NCc3cccc(F)c3F)c2cc1OC	-1	?	·	?	-5
CC(C)c1ccc(/C=C2\SC(=O)N(CC(=O)NCCCn3ccnc3)C2=O)cc1	69*	-37	134%	138%	39*
Cc1noc(C)c1S(=O)(=O)N(CC(=O)NC1CCC(C)CC1)c1ccc(C(C)C)cc1 (configuration not stated)	8	-34	10µM*	?	7
COc1ccc(OC(=O)c2cnn(-c3ccccc3)c2C)cc1	133*	-25	198%	·	45*
COc1cc(C(=S)N2CCOCC2)cc(OC)c1OC(=O)c1cccc(C)c1	-11	-29	?	59%	-2
COCCN=c1scc(-c2cc(OC)c(OC)c(OC)c2)n1/N=C/c1c(C)[nH]c2ccccc12	-3	44	7.4µM*	2.6µM*	-1
Cn1cccc1/C=N/N1CCN(Cc2ccccc2Cl)CC1	19	7	3%	20%	8
C#CCOCCOCCOCCNc1nc(N2CCN(C(=O)CCCCCCCCCCNC(=O)Cn3cc(CCCCCN)nn3)CC2)nc(N2CCN(C(=O)CCCCCCCCCCNC(=O)Cn3cc(CCCCCN)nn3)CC2)n1	·	·	1.7µM*	6.6µM*	·
N#C/C(=C\C=C\c1ccccc1)C(=O)NCc1cccnc1	2	-36	?	27%	-1
Cc1ccnc(NC(=O)C2CCN(S(=O)(=O)c3ccc(C)c(C)c3)CC2)c1	·	-5	34%	-57%	·
CCNC(=S)NNC(=O)C(c1ccccc1)c1ccccc1	-21	-30	-10%	-33%	-1
SMILES	Shiga inhibitor	HCMV antiviral	Pf growth 48h	Pf growth 96h	Cycloheximide cs
COc1ccc(Cn2c(SCC#N)nc3ccc(N4CCOCC4)cc3c2=O)cc1	124*	69	-12%	0%	58*
O=c1[nH]c(C(F)(F)C(F)(F)C(F)(F)F)no1	·	8	·	·	·
CCCCOC(=O)c1ccc(OC(=O)c2cccnc2)cc1	33*	15	0%	56%	24*
Cc1ccc(NC(=O)c2ccc(N3CCCC3=O)cc2)cc1S(=O)(=O)N1CCCCC1	·	-29	?	0.37µM*	·
Cc1cc(F)ccc1S(=O)(=O)NCC(c1ccc2c(c1)OCO2)N1CCOCC1 (configuration not stated)	·	-3	-16%	?	·
CN(CCc1cnn(C)c1)Cc1cn[nH]c1-c1ccc(-c2ccccc2)cc1	43*	·	-25%	?	17*
Cc1ccc(NC(=O)c2ccnc(C(C)(C)C)c2)cc1	71*	25	40%	69%	16*
O=C(COc1ccccc1)N1CCN(c2ccccc2)CC1	5	-22	-8%	35%	-1
CC(C)N(Cc1nc(-c2ccc(Cl)cc2)no1)C(=O)c1ccco1	·	-28	·	·	·
Cn1c(CSc2nc3ccccc3n2C)nc2ccccc21	48	-17	28%	14%	19*
Brc1ccc2[nH]c3c(N4CCc5ccccc5C4)ncnc3c2c1	72*	·	1.7µM*	·	49*
CCN(CC)C(=O)COC(=O)c1cc(-c2ccc(OC)cc2)nc2ccccc12	35	51	-3%	·	23*
COc1ccccc1C(=O)Nc1nc2nc(C)cc(=O)n2[nH]1	·	1	·	·	·
COc1ccc(Cc2nc3c4cnn(-c5ccccc5Br)c4ncn3n2)cc1	·	-23	·	·	·
COc1ccc2sc(-c3ccc(S(C)(=O)=O)cc3)c(-c3ccc(SC)cc3)c2c1	·	-34	·	·	·
CSCCCNC(=S)N1CCN(c2ccc(C(C)=O)cc2)CC1	9	-10	?	12µM*	11
Cc1ccc(-c2nn(-c3cc(Cl)ccc3[N+](=O)[O-])c(=O)c3ccccc23)cc1C	-4	?	5.2µM*	?	-1
COc1ccc(S(=O)(=O)N2CCOC23CCN(S(=O)(=O)c2cccs2)CC3)cc1	·	-11	?	?	·
CCc1ccccc1NC(=O)[C@H](Cc1ccccc1)N1Cc2ccccc2C1=O	·	-23	·	·	·
COc1ccc(CC(=O)NCCCSc2ccccc2)cc1OC	-16	-6	19%	?	12
CC1CC(C)CN(S(=O)(=O)c2ccc(C(=O)Nc3nnc(C4CC4)o3)cc2)C1 (configuration not stated)	-7	30	?	-5%	6
CC(=O)NC(c1cccc(F)c1)c1nc(-c2cnn(C)c2)cs1 (configuration not stated)	·	-1	·	·	·
O=S(=O)(c1ccc(Br)cc1F)N1CC[C@H](O)C1	·	8	·	·	·
Cc1c(N2C(=O)/C(=C\c3cccc4ccccc34)SC2=S)c(=O)n(-c2ccccc2)n1C	-6	-4	7%	8%	-2
CCC(C)n1c(=N)c(C(=O)NCc2ccco2)cc2c(=O)n3cc(C)ccc3nc21 (configuration not stated)	·	-26	·	·	·
COc1ccc(F)cc1C(=O)C1CCCN(Cc2c[nH]c3ccccc23)C1 (configuration not stated)	4	?	?	13µM*	-3
O=C(C1CCCO1)N1CCN(S(=O)(=O)c2cc(C(F)(F)F)ccc2Cl)CC1 (configuration not stated)	·	-8	-3%	14%	·
